# Several values for one entry are separate records, joined by “and”; a condition that tells them apart may be missing. Identical values can stand only once. Over roughly 110,000 compounds, “z-score” has its median near -0.1; the highest 2% begin near 2. Only a selection was taken, and the highest values are over-represented in it overall. Activity calls are given as the source filed them.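 The calls were made as follows: active = z-score in the third read window above 3 or below -3; inactive = the rest.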
# Molecular target: Metabotropic glutamate receptor 8 (Rattus norvegicus) (UniProt P70579)
# Sequence (P70579 whole entry, looked up): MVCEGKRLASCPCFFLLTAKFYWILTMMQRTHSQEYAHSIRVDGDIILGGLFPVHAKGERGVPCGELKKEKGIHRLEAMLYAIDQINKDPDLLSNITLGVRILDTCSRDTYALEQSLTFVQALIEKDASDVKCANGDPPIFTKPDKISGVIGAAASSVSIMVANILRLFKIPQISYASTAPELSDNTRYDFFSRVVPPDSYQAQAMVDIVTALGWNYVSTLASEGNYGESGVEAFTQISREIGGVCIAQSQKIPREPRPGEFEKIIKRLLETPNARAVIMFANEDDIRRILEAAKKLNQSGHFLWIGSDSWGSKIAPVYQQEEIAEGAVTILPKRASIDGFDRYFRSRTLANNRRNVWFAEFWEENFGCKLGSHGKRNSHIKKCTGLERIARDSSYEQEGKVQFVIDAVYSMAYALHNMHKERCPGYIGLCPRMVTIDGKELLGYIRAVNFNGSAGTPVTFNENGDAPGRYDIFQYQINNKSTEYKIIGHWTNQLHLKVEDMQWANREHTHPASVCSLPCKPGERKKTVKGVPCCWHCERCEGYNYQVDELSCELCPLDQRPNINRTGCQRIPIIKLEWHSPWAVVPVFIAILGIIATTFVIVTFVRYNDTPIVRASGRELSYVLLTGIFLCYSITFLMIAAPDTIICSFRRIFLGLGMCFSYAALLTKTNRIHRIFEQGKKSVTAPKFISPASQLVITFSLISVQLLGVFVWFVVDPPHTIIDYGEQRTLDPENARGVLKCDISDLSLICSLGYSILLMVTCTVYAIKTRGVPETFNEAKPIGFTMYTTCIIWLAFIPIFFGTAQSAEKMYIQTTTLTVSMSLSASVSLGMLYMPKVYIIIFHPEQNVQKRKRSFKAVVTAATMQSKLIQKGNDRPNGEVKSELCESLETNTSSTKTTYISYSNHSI
# Assay: rat mGluR8 modulators via GIRK flux, primary screen, cell-based, thallium flux, HTS (AID 488969)
# Details: HEK293 rat mGluR8, GIRK (G protein-gated inwardly rectifying potassium channel) thallium flux, FluoZin2; at 10 µM; stronger effect = higher value; submaximal glutamate (EC20) added with thallium
row,SMILES,z-score
1,CCOc1cc(N2CCOCC2)c(OCC)cc1NC(=O)COC(=O)CCc1c[nH]c2ccccc12,8.03 (active)
2,CCn1nnc(NC(=O)COc2ccc(C3CCCCC3)cc2)n1,2.13
3,N=c1c2c(-c3ccccc3)c(-c3ccccc3)n(Cc3ccccc3)c2ncn1CCCO,4.35 (active)
4,FC(F)(F)c1cccc(NC(=S)NNC(=S)NCc2ccccc2)c1,-0.388
5,CCOc1ccc(/C=C2/C(=O)N(c3ccc(OC)cc3)C(=S)N2CC(=O)OC)cc1OCC,0.273
6,Cn1c(=O)c2c(ncn2CC(=O)Nc2ccccc2)n(C)c1=O,0.318
7,CS(=O)(=O)N(CC(=O)N1CCN(Cc2ccc3c(c2)OCO3)CC1)Cc1ccc(Cl)cc1,0.174
8,Cc1ccc(C2NC(c3ccc(C)cc3)C(C)C(=NO)C2C)cc1 (stereo not given),-0.376
9,COc1ccc(CCC(C)NCC2CCCCC2)cc1 (stereo not given),0.819
10,Cc1sc(NC(=O)c2cc(-c3ccc(Cl)cc3)nc3ccccc23)c(C(N)=O)c1C,-0.126
11,Cc1cccc2c1N1C(=O)c3c(C(=O)O)cccc3C1CC2C (stereo not given),-0.265
12,Cc1cc(N/C(=N\S(=O)(=O)c2ccc(F)cc2F)c2ccccc2)no1,0.0702
13,O=C(CNc1n[nH]c(=O)[nH]c1=O)N/N=C/c1cccnc1,-0.114
14,CCOc1ccc2[nH]cc(C(=O)N3CCN(C4CCCCC4)CC3)c(=O)c2c1,-0.123
15,COCCn1c(C)cc(C(=O)COC(=O)c2cncc(Br)c2)c1C,0.145
16,CCCOC(=S)NC(=O)c1sc2ccccc2c1Cl,12 (active)
17,O=C1CCCc2sccc2N1,-0.164
18,C=CCNC(=O)C(=O)N/N=C/c1ccco1,0.424
19,Cc1ccc2c(Cl)cc(Cl)c(OCC(=O)NC(=O)NCc3ccco3)c2n1,-0.127
20,Cn1nc(CC(=O)Nc2cccc3ncccc23)c2ccccc2c1=O,2.01
21,S=C(NN=C1CCCCCC1)Nc1ccc(Cl)cc1,9.7 (active)
22,CCOc1cc(C(=O)OCC(=O)c2c(N)n(C)c(=O)n(C)c2=O)cc(OCC)c1OCC,-0.112
23,CC(=O)Nc1ccc(SCC(=O)c2cc(C)n(C)c2C)cc1,-0.0734

row,SMILES,z-score
1,COC(=O)C(Cc1ccc(O)cc1)NC(=O)CCC(=O)Nc1ccc(S(N)(=O)=O)cc1 (stereo not given),-0.14
2,COc1nc(-c2ccccc2)cc(-c2ccccc2)n1,2.45
3,Cc1cccc(NC(=S)NC(C)CCc2ccccc2)c1 (stereo not given),0.2
4,CC(C)C(C)(C#N)NC(=O)CSc1ncnc2sc(-c3ccccc3)cc12 (stereo not given),4.81 (active)
5,CCN(c1ccccc1)S(=O)(=O)c1ccc(NC(=S)NC(=O)c2ccc(Br)o2)cc1,5.31 (active)
6,Cn1c(=O)c(C(=S)NC(=O)C2CC2)c(N)n(Cc2ccccc2)c1=O,0.362
7,COc1ccccc1N1C(=O)CCC1(C#N)c1ccc(Br)cc1 (stereo not given),-0.14
8,CCS(=O)(=O)N1CCN(C(=O)COc2ccc(-c3ccccc3)cc2)CC1,-0.0325
9,CCOC(=O)Cc1cc(-c2ccc(O)cc2)nc2ccc3ccccc3c12,0.0725
10,Cc1ccc2cc3cc(C(=O)N4CCN(Cc5ccccc5)CC4)sc3nc2c1,0.586
11,CCOC(=O)CN1C(=O)C(C)(C)Oc2ccc(C(=O)Nc3ccccc3)cc21,-0.637
12,Cc1cc(C)n(-c2nc(NCCC(C)C)c3c4c(sc3n2)COC(C)(C)C4)n1,-0.867
13,Cc1ccc(S(=O)(=O)NC2(C(F)(F)F)C(=O)Nc3c2c(=O)n(C)c(=O)n3C)cc1 (stereo not given),-0.423
14,Cc1ccc(C2CC2C(=O)NNC(=S)Nc2ccc(Cl)cc2)cc1 (stereo not given),4.55 (active)
15,COc1ccc(C(CCNC(C)c2ccccc2)c2ccc(F)cc2)cc1 (stereo not given),1.71
16,Cc1cc(C)cc(OCCCCCNCCO)c1,-0.911
17,CC(/C=N/NC(=O)c1cc(-c2ccccc2)nc2ccccc12)=C\c1ccco1,-0.0414
18,C/C(=N\NC(=S)NCCc1ccccc1)c1ccc(C)cc1,1.67
19,Nc1ccc(C2(c3ccc(N)cc3)C(=O)Nc3ccccc32)cc1,-0.763
20,CCN(CC)C(=O)n1nc(C)c(CN2C(=O)c3ccccc3C2=O)c1C,-0.151
21,O=C(CSc1nnc(NC2CCCCC2)s1)NN1C(=O)NC2(CCCCC2)C1=O,0.151
22,C=CCc1c(C)nc(C)nc1N/N=C/c1ccc(F)cc1,-0.164
23,COC(=O)c1sccc1NC(=O)CSc1ccccc1NS(=O)(=O)c1ccccc1Cl,3.17 (active)

row,SMILES,z-score
1,c1coc(-c2nnc(NC3=NCCC3)o2)c1,1.08
2,CCCCOP(=O)(OCCCC)C(O)c1ccc(Br)cc1 (stereo not given),-0.269
3,COc1cc(-n2c(=O)c3ccccc3n(Cc3ccccc3)c2=O)cc(OC)c1OC,-0.047
4,CN(C(=S)Nc1ccc(Oc2ccccc2)cc1)C1CCCCC1,0.0776
5,COc1ccc(CCn2c(=N)c(C(=O)NCc3ccco3)cc3c(=O)n4ccccc4nc32)cc1,0.369
6,Cc1csc(NC(=O)Nc2cccc(Cl)c2)n1,0.398
7,CCCn1c(NC(=S)Nc2ccccc2)nc2ccccc21,2.89
8,CC(C)NC(=S)NC(=O)c1ccc(Cl)cc1Cl,13.8 (active)
9,Cc1ccc(-n2c(N)c(C(=O)NCc3cccnc3)sc2=S)cc1,0.285
10,Cc1onc(-c2ccccc2)c1C(=O)Nc1nc2c(s1)CCCC2,0.165
11,CCN(CC)S(=O)(=O)c1cccc(C(=O)N2CC(O)CC2C(=O)OC)c1 (stereo not given),-0.00902
12,COC(=O)c1ccc(Cl)c(NC(=O)CN(c2ccc3c(c2)OCO3)S(C)(=O)=O)c1,0.625
13,O=C(c1ccccc1CCc1ccccc1)N1CCN(c2ccccn2)CC1,2.38
14,O=C1CC(N2CCN(c3nc4ccccc4s3)CC2)C(=O)N1c1cccc(F)c1 (stereo not given),-0.276
15,Cc1c(-c2ccccc2)nc2ccccc2c1C(=O)OCC(=O)Nc1ncc(C(F)(F)F)cc1Cl,0.00577
16,COc1ccc(OC)c(C(=O)CSc2nccc(-c3ccc(Br)cc3)n2)c1,-0.268
17,Cc1nc2ccc(S(=O)(=O)NCC(=O)N3CCCCC3)cc2s1,-0.09
18,CCCCc1ccc(NC(=S)Nc2ccc(Nc3ccc(OC)cc3)cc2)cc1,-0.0123
19,COC(=O)c1sccc1NC(=O)COc1ccc(Cl)cc1Cl,-0.26
20,O=S(=O)(NC1CC1)c1ccc(S(=O)(=O)N(Cc2ccccn2)C2CCCC2)cc1,-0.114
21,Cc1ccc(S(=O)(=O)N(C)Cc2cc3ccccc3[nH]c2=O)cc1,-0.0752
22,CCSc1nc2[nH]ncc2c(=O)[nH]1,-0.145
23,FC(F)(F)c1cccc(-c2nnc3ccc(C(F)(F)F)cn23)c1,0.312

row,SMILES,z-score
1,Cc1ccccc1C(=O)NC(=S)Nc1ccccc1C(F)(F)F,1.41
2,CCC(C(=O)OC)n1cnc2c(nnn2-c2ccc(OC)cc2)c1=O (stereo not given),-0.912
3,S=C(NN=C(C1CC1)C1CC1)Nc1ccccc1,4.43 (active)
4,CCc1nc(SCc2nnc(-c3ccc(C)cc3)o2)c2c(C)c(C)sc2n1,2.26
5,O=C(CSCc1ccc(F)cc1)Nc1ccccc1,0.0848
6,O=C(NCC(=O)N(Cc1cccs1)C(C(=O)NC1CCCC1)c1ccco1)c1cccs1 (stereo not given),0.741
7,O=[N+]([O-])c1cccnc1N1CCC(c2cc(-c3cccc(C(F)(F)F)c3)n[nH]2)CC1,-0.378
8,O=c1c(O)c(-c2cccs2)oc2ccccc12,17.2 (active)
9,CC1CCN(c2oc(-c3ccccc3F)nc2C#N)CC1,2.57
10,CCN(CC)S(=O)(=O)c1cccc(C(=O)NC(C(=O)NC2=NCCS2)C(C)C)c1 (stereo not given),0.126
11,Cc1cc(C(=O)N=Nc2c(O)n(C(C)C)c3ccccc23)n[nH]1,0.232
12,CC(=O)/C(=N\Nc1ccccc1Cl)Sc1cccc2cccnc12,0.299
13,COc1ccc2c(c1)c(N=O)c(O)n2C,-0.55
14,CN(C)CCCNc1oc(-c2ccc(Cl)cc2)nc1C#N,1.35
15,COC(=O)c1ccccc1Oc1nc(Cl)cc(OC)n1,-0.22
16,COc1ccc(C)cc1NC(=O)C(Sc1ccccc1)c1ccccc1 (stereo not given),0.296
17,O=C1NC(=Nc2cccc(Cl)c2)SC1Cc1cccc(Cl)c1Cl (stereo not given),-0.324
18,CCN(CC)S(=O)(=O)c1ccc(N2CCCCC2)c(NC(=O)/C(C#N)=C/c2ccc(OC)cc2)c1,-0.0436
19,O=C(CSc1nnnn1-c1cccnc1)Nc1ccc(OCc2ccccc2)cc1,-0.183
20,O=c1c2ccccc2nc(COc2ccccc2)n1/N=C/c1c[nH]c2ccccc12,-0.533
21,C=CCNc1nc(N2CCCC2)nc2ccccc12,2.37
22,CC(c1ccco1)N(C(=O)c1ccccc1NS(=O)(=O)c1cc([N+](=O)[O-])ccc1Cl)c1ccccn1 (stereo not given),2.18
23,CN(C)S(=O)(=O)c1cccc(NC(=O)Cn2cnc3ccccc3c2=O)c1,0.0344

row,SMILES,z-score
1,O=C(O)C1CCCCC1C(=O)NCc1cn2ccccc2n1 (stereo not given),-0.352
2,O=C(NCCCN1CCC(Cc2ccccc2)CC1)C1CC(=O)N(C2CCCCCC2)C1 (stereo not given),1.25
3,COc1ccccc1C(=O)NC(=S)N1CCCc2ccccc21,-0.0293
4,COc1ccc(C(C(=O)NC(C)(C)C)N(C(=O)CNC(=O)c2cccs2)c2ccc(C(C)C)cc2)cc1OC (stereo not given),-0.16
5,O=C(Cc1cc(=O)[nH][nH]1)N/N=C/C(Cl)=C/c1ccccc1,-0.191 and -0.199
6,CC1(C)CC(c2nc(-c3ccc(Cl)cc3)cs2)CCS1 (stereo not given),0.117
7,CN(C)C=NC(=O)c1ccc([N+](=O)[O-])c(CS(=O)(=O)c2ccc(Cl)cc2)c1,-0.0395
8,CN(C(=S)NC(=O)c1ccccc1Br)C1CCCCC1,3.51 (active)
9,CCOC(=O)c1c(-c2ccc(Cl)cc2)c(C#N)c(=O)n(N)c1N,-0.497
10,Cc1ccc2nsnc2c1NC(=O)c1ccc2c(c1)OCCO2,-0.679
11,Cc1ccc(NC(=O)C2CC(=O)OC23CCOC(C)(C)C3)cc1 (stereo not given),-0.427
12,CC(/C=N/NC(=O)c1ccncc1)=C\c1ccc(C(C)C)cc1,-0.0873
13,O=C(Nc1nnc(-c2ccccc2)o1)C1CCCCC1,0.0922
14,COc1ccccc1NC(=O)c1cc(C(=O)Nc2ccccc2OC)cc(N2C(=O)CCC2=O)c1,4.66 (active)
15,O=C(CSc1nnc(Cc2ccccc2)n1-c1ccc(F)cc1)N1CCOCC1,0.477
16,CCn1c(=NC(=O)CSC(C)=O)sc2ccccc21,3.49 (active)
17,CC(=O)c1cc2c(cc1NC(=O)CCC1CCCC1)OCO2,0.181
18,CC(/C=N/n1c(-c2cc(C)[nH]n2)n[nH]c1=S)=C\c1ccccc1,-0.302
19,Cc1cc(OC(C)C)c2c(-c3ccccc3)cc(=O)oc2c1,-0.594
20,CC1=NN(c2ccccc2)C(=O)C1C(=O)c1ccc(Cl)cc1 (stereo not given),2.14
21,CS(=O)(=O)N(CC(=O)N1CCN(c2ccccc2)CC1)c1cc(C(F)(F)F)ccc1Cl,-0.525
22,Cc1oc(-c2ccccc2Cl)nc1CSCC(=O)NC1CCCC1,-0.0255
23,CC(C)C(=O)NC(=S)N(Cc1ccccc1)Cc1ccccc1,9.57 (active)
